In PubChem BioAssay (NCATS):
Results filed as inconclusive are left out. Where a call stands in place of a potency, no number is given. The source made the active and inactive calls. The call rests on the fitted dose curve; in most records, active means well fitted inhibition curve with a large enough effect in the repeat runs; inconclusive means weak or mixed curves; inactive means no such curve, though single readings can be large or run the other way.

biological target: Cytochrome P450 2C9 (Homo sapiens) (UniProt P11712); experiment: Cytochrome P450 family 2 subfamily C member 9 (CYP2C9) small molecule antagonists: luciferase biochemical (cell-free) qHTS assay (AID 1645842); details: P450-Glo CYP2C9 enzyme assay, luciferin luminescence; series mostly up to 57.4 µM; further: nearly all actives have a fitted effect of over 55% in size
Sequence (P11712 whole entry, looked up): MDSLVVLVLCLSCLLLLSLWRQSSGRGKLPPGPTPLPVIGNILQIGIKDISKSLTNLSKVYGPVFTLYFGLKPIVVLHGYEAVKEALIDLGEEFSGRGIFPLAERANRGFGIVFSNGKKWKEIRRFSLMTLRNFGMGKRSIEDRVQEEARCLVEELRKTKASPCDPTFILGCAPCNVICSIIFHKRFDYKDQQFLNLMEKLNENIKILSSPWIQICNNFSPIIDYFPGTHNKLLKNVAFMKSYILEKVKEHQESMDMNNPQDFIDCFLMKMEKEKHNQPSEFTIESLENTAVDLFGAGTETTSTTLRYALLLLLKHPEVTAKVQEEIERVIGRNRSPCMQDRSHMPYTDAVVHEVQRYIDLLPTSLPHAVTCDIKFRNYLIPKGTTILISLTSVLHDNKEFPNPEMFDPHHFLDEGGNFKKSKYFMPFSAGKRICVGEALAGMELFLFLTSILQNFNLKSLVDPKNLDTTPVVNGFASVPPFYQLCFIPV
Experimental: National Center for Advancing Translational Sciences [NCATS] Assay Overview: Cytochrome P450 (CYP) enzymes are membrane-bound hemeproteins that play a key role in metabolism of drugs and xenobiotics. Assaying the effect of chemicals on CYP isozymes is useful to minimize the adverse drug reactions and toxicities in drug development process. Chemical compounds were tested for their effect on CYP enzyme activities by using P450-Glo (TM) screening systems (Promega Corporation, Madison, WI). These systems provide a luminescent method containing proluciferin substrates and are converted to luciferin products by CYP isozymes. The luciferin products formed are detected with a luciferin detection reagent, and the amount of light produced is proportional to CYP activity. P450-Glo (TM) CYP2C9 screening system (Catalog. No. V9790) was used to detect the compounds that interfere in CYP2C9 activity.
Assay Protocol Summary: Two ul of enzyme-substrate mix supplemented with 0.4% Bovine Serum Albumin was dispensed into medium binding white/solid 1536-well plates (Greiner Bio-One North America Inc., Monroe, NC) using a Flying Reagent Dispenser (FRD, Aurora Discovery, San Diego, CA). […] The assay plates were incubated at room temperature for 10 min. Then 2 ul of NADPH regeneration solution was added to each well of the assay plates using an FRD and incubated at 37C for 1 h. The reaction was stopped by adding 4 ul of detection reagent using an FRD and after 20 min incubation at room temperature, the luminescence signal was measured using a ViewLux plate reader (Perkin Elmer, Shelton, CT). Data were expressed as relative luminescence units.
Potency means the concentration at half of the fitted maximal effect.

SMILES	Potency
CN1C2CCC(C)(C)C1CC(OC(=O)C(O)(c1cccs1)c1cccs1)C2 (stereo not given)	inactive
C[C@@H]1CN(C2CCC(C#N)(c3ccc(F)cc3)CC2)CC[C@]1(C(=O)O)c1ccccc1 (stereo not given in full)	inactive
CCCC[N+]1(C)[C@@H]2CC(OC(=O)[C@H](CO)c3ccccc3)C[C@H]1[C@@H]1O[C@@H]12 (stereo not given in full)	inactive
c1ccc2nc(N3CCNCC3)ccc2c1	inactive
C[C@]12CC[C@H]3[C@@H](CCC4=CC(=O)CC[C@@]43C)[C@@H]1CC[C@@H]2C(=O)O	inactive
O=C(O)Cc1ccccc1	inactive
CC[C@H]1C[C@@H]2C[C@H]3c4[nH]c5ccc(OC)cc5c4CCN(C2)[C@@H]13	inactive
CCOP(=S)(OCC)O/N=C(\C#N)c1ccccc1	2.19 µM (active)
CN1CCC(N(Cc2ccccc2)c2ccccc2)CC1	inactive
CC1Sc2c(C(=O)O)c(=O)c3cc(F)c(N4CCNCC4)cc3n21 (stereo not given)	inactive
CC(Cc1ccc2c(c1)OCO2)NO (stereo not given)	38.6 µM (active)
CC(CC(C(N)=O)(c1ccccc1)c1ccccc1)N(C)C (stereo not given)	inactive
C#C[C@]1(O)CC[C@H]2[C@@H]3CCC4=CC(=O)CCC4=C3C=C[C@@]21CC	inactive
CCCCC1C(=O)NC(=O)N(C2CCCCC2)C1=O (stereo not given)	26.8 µM (active)
C=CCN1CC[C@]23CCCC[C@H]2[C@H]1Cc1ccc(O)cc13	inactive
O=C(O)c1nn(Cc2ccc(Cl)cc2Cl)c2ccccc12	inactive
CN(C)CCc1c[nH]c2cccc(O)c12	inactive
COc1cc(CC(C)N)c(OC)cc1Br (stereo not given)	inactive
C[C@]12CC[C@H]3[C@@H](CCC4=CC(=O)CC[C@@H]43)[C@@H]1CC[C@@H]2O	inactive
CCCC(C)C1(CC)C(=O)N=C(S)NC1=O (stereo not given)	15.5 µM (active)

SMILES	Potency
COc1ccc2[nH]cc(CCN(C(C)C)C(C)C)c2c1	inactive
CC[C@]1(O)CC[C@H]2[C@@H]3CCC4=CCCC[C@@H]4[C@H]3CC[C@@]21C	inactive
Cc1nnc2n1-c1sc(CCC(=O)N3CCOCC3)cc1C(c1ccccc1Cl)=NC2	inactive
CCO[C@H]1O[C@@H]2OC3(C)CC[C@H]4[C@H](C)CC[C@@H]([C@H]1C)[C@@]24OO3	15.5 µM (active)
C=CC[C@]1(O)CC[C@H]2[C@@H]3CCC4=CC(=O)CCC4=C3C=C[C@@]21C	11 µM (active)
CN(C)CCc1c[nH]c2ccc(O)cc12	inactive
Cc1nc2ccccc2c(=O)n1-c1ccccc1Cl	27.7 µM (active)
Cc1nnc2n1-c1sc(CCc3ccc(CC(C)C)cc3)cc1C(c1ccccc1Cl)=NC2C (stereo not given)	15.5 µM (active)
CC(C)(C)OC(=O)c1ncn2c1[C@@H]1CCCN1C(=O)c1c(Br)cccc1-2	4.36 µM (active)
COP(=S)(OC)Oc1ccc(S(N)(=O)=O)cc1	4.36 µM (active)
O=c1[nH]c2cc(Cl)ccc2n1C1CCNCC1	inactive
C[C@]12CC[C@H]3[C@@H](CC=C4C[C@@H](O)CC[C@@]43C)[C@@H]1CC[C@@H]2O	inactive
c1cc2c(c(N3CCNCC3)c1)OCCO2	inactive
Cc1cccc(Cc2cnc[nH]2)c1C	0.123 µM (active)
COc1cc(N)c(Cl)cc1C(=O)NC1CN2CCC1CC2 (stereo not given)	inactive
CC#C[C@]1(O)CC[C@H]2[C@@H]3C[C@H](C)C4=CC(=O)CC[C@]4(C)[C@H]3CC[C@@]21C	17.4 µM (active)
COc1cc(C[C@@H](C)N)c(OC)cc1Br	inactive
O=C(CCCN1CCC(n2c(=O)[nH]c3ccccc32)CC1)c1ccc(F)cc1	inactive
C[C@]12C=CC(=O)C=C1CC[C@@H]1[C@@H]2CC[C@@]2(C)[C@H]1CC[C@]2(C)O	inactive
OC(O)C(Cl)(Cl)Cl	inactive
